Structures can show the parent of a compound that is named as a salt.
These molecules were tested on Klebsiella aerogenes DSM 30053 (assay: growth (OD595) fold change vs plate DMSO controls (fold change (ratio)); higher = more growth). Conditions: incubation time: 27 h, anaerobic, 37 °C.
In short: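 The 96-well mGAM cultures had been kept anaerobic for 27 h at 37 °C before being shaken and read at 595 nm. Blank subtraction, compound background correction with 20 µM compound solutions in water, and a calibration factor of 5 turned the readings into OD. Growth is given as the fold change versus the median of plate DMSO controls. Fold changes above 1.5 were set to NA, and the values are means of 2 biological replicates.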
With `Oc1c(Cl)cc(Cl)cc1Sc1cc(Cl)cc(Cl)c1O` [Bithionol] (20 µM) the growth was 1.01.
`CO[C@@]1(NC(=O)C2SC(=C(C(N)=O)C(=O)O)S2)C(=O)N2C(C(=O)O)=C(CSc3nnnn3C)CS[C@@H]21` (some centres undefined) [Cefotetan] (20 µM) was tested, and the growth was 0.987.
For `N#CC(c1ccc(Cl)cc1)c1c(Cl)cc(-n2ncc(=O)[nH]c2=O)cc1Cl` (centres undefined) [Diclazuril] (20 µM), the growth was 1.08.
Work on `CN(C)CCCN1c2ccccc2Sc2ccc(C(F)(F)F)cc21` [Triflupromazine hydrochloride] (20 µM) yielded a growth of 1.01.
In the case of `CCC(=O)OCC(=O)[C@@]1(OC(=O)CC)[C@@H](C)C[C@H]2[C@@H]3CCC4=CC(=O)C=C[C@]4(C)[C@@]3(Cl)[C@@H](O)C[C@@]21C` [Beclomethasone dipropionate] (20 µM), the growth was 1.04.
For `O=C1CN(/N=C/c2ccc(-c3ccc([N+](=O)[O-])cc3)o2)C(=O)N1` [Dantrolene sodium salt] (20 µM), the growth was 0.993.
`CC(C)(C(=O)O)c1ccc(C(O)CCCN2CCC(C(O)(c3ccccc3)c3ccccc3)CC2)cc1` (centres undefined) [Fexofenadine hydrochloride] (20 µM) showed a growth of 1.09.
`C[C@H]1[C@@H](O)O[C@@H]2O[C@@]3(C)CC[C@H]4[C@H](C)CC[C@@H]1[C@@]24OO3` [Artenimol] (20 µM) showed a growth of 0.982.
In the case of `CC(C)(C)NC[C@H](O)COc1ccccc1C1CCCC1` [Penbutolol sulfate] (20 µM), the growth was 0.985.
`Cc1ccc(-c2ncc(Cl)cc2-c2ccc(S(C)(=O)=O)cc2)cn1` [Etoricoxib] (20 µM) was tested, and the growth was 1.14.
In the case of `Clc1ccc(CO/N=C(\Cn2ccnc2)c2ccc(Cl)cc2Cl)c(Cl)c1` [Oxiconazole nitrate] (20 µM), the growth was 0.981.
In the case of `NCc1ccc(S(N)(=O)=O)cc1` [Mafenide hydrochloride] (20 µM), the growth was 1.04.
`c1ccc(-c2ccc(C(c3ccccc3)n3ccnc3)cc2)cc1` (centres undefined) [Bifonazole] (20 µM) was tested, and the growth was 1.02.
`OC[C@H]1O[C@@H](O[C@H]2[C@H](O)[C@@H](O)[C@H](O)O[C@@H]2CO)[C@H](O)[C@@H](O)[C@H]1O` [Lactose] (50 µM) gave a growth of 1.05.
`CC(CNC1CCCCC1)OC(=O)c1ccccc1` (centres undefined) [Hexylcaine hydrochloride] (20 µM) was tested, and the growth was 1.01.
In the case of `CN(C)CCc1c[nH]c2ccc(Cn3cncn3)cc12` [Rizatriptan benzoate] (20 µM), the growth was 1.02.
With `CC[N+]1(CC)CCC(=C(c2ccccc2)c2ccccc2)C1C` (centres undefined) [Prifinium Bromide] (20 µM) the growth was 1.04.
Molecule `COc1ccc(C(=O)c2ccc(C)cc2)c(O)c1` [Mexenone] (20 µM) has a growth of 0.378.
In the case of `CC(C)NCC(O)COc1ccc(CCOCC2CC2)cc1` (centres undefined) [Betaxolol hydrochloride] (20 µM), the growth was 1.07.
`COc1cc(N)cn[n+]1-c1ccccc1` [Amezinium metilsulfate] (20 µM) showed a growth of 1.08.
`C[C@H](NCc1ccc(OCc2cccc(F)c2)cc1)C(N)=O` [Safinamide] (20 µM) was tested, and the growth was 1.
`CC#C[C@]1(O)CC[C@H]2[C@@H]3CCC4=CC(=O)CCC4=C3[C@@H](c3ccc(N(C)C)cc3)C[C@@]21C` [Mifepristone] (20 µM) showed a growth of 0.986.
Work on `O=C1CCC(N2C(=O)c3ccccc3C2=O)C(=O)N1` (centres undefined) [Thalidomide] (20 µM) yielded a growth of 1.04.
`CCCC(=O)Nc1ncnc2c1ncn2[C@@H]1O[C@@H]2COP(=O)(O)O[C@H]2[C@H]1OC(=O)CCC` [Bucladesine sodium salt] (20 µM) gave a growth of 1.04.
`CCOC(=O)C1=C[C@@H](OC(CC)CC)[C@H](NC(C)=O)[C@@H](N)C1` [Oseltamivir phosphate] (20 µM) gave a growth of 1.01.
`Brc1c(NC2=NCCN2)ccc2nccnc12` [Brimonidine L-tartrate] (20 µM) was tested, and the growth was 0.999.
`CC(C)(C)NC[C@H](O)COc1nsnc1N1CCOCC1` [Timolol maleate salt] (20 µM) gave a growth of 1.02.
`O=C(CCCN1CCC(O)(c2ccc(Cl)cc2)CC1)c1ccc(F)cc1` [Haloperidol] (20 µM) was tested, and the growth was 0.574.
`OC[C@@H](O)[C@H](O)[C@@H](O)CO` [Xylitol] (50 µM) gave a growth of 1.11.
With `Cc1cnc(C(=O)NCCc2ccc(S(=O)(=O)NC(=O)NC3CCCCC3)cc2)cn1` [Glipizide] (20 µM) the growth was 1.04.
Work on `Fc1ccc([C@@H]2CCNC[C@H]2COc2ccc3c(c2)OCO3)cc1` [Paroxetine hydrochloride] (20 µM) yielded a growth of 0.971.
`Nc1nnc(-c2cccc(Cl)c2Cl)c(N)n1` [Lamotrigine] (20 µM) gave a growth of 0.986.
Work on `Oc1c(Cl)cc(Cl)c(Cl)c1Cc1c(O)c(Cl)cc(Cl)c1Cl` (20 µM) yielded a growth of 1.02.
For `Cc1c(Nc2ncccc2C(=O)O)cccc1C(F)(F)F` [Flunixin meglumine] (20 µM), the growth was 1.05.
With `COc1c(O)cc2c(c1O)[C@@H]1O[C@H](CO)[C@@H](O)[C@H](O)[C@H]1OC2=O` [Bergenin] (20 µM) the growth was 1.11.
Work on `Nc1c(CC(=O)O)cccc1C(=O)c1ccc(Br)cc1` [Bromfenac] (20 µM) yielded a growth of 1.04.
In the case of `CNC[C@H](O)[C@@H](O)[C@H](O)[C@H](O)CO` [Meglumine] (20 µM), the growth was 1.05.
`O=C(Nc1ccc([N+](=O)[O-])cc1Cl)c1cc(Cl)ccc1O` [Niclosamide] (20 µM) gave a growth of 1.1.
`CN1CCN2c3ncccc3Cc3ccccc3C2C1` (centres undefined) [Mirtazapine] (20 µM) showed a growth of 1.
